Screening results deposited in PubChem BioAssay by National Center for Advancing Translational Sciences (NCATS).
An excerpt weighted towards active compounds, which were near 19% of everything screened.
TDP1 cell CPT: DT40-hTDP1 cell growth loss with CPT; actives 12% (n = 420,000); Potency, µM (series often up to 46.2 µM), hits mostly inhibitors; chicken DT40 Tdp1-/-;hTDP1 cells + 20 nM CPT, ATP luminescence, 48 h; further: nearly all actives have a fitted effect of over 55% in size
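Chicken DT40 Tdp1-/- cells stably complemented with human TDP1 were seeded at 400 cells/well in medium containing 20 nM camptothecin, exposed to pin-transferred compounds, and grown at 37 °C for at least 48 hr. Viability was read as ATP luminescence.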
HT1080 IDH1KD tx: kills HT-1080 cells with IDH1 knockdown; HT-1080 IDH1 knockdown viability, ATP luminescence, 48 h; actives 2% (n = 360,000); Potency, µM (doses to about 46.1 µM), hits mostly cytotoxic
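Luminescent ATP read-out (CellTiter-Glo, 10 min at room temperature) after 48 h compound exposure at 37 °C gave viability of IDH1-knockdown HT-1080 cells. Activity was normalised to DMSO and cell-free wells, then fitted as concentration-response curves.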
ELG1 DNA repair: blocks ELG1-dependent DNA repair in HEK293T cells; AID 504467; HEK293T ELG1-luciferase reporter, luminescence, 16 h; DNA damage induced by 5-fluorouridine; actives 2.3% (n = 330,000); Potency, µM (titrated, usually from 46.1 µM), hits mostly inhibitors; further: nearly all actives have a fitted effect of over 55% in size
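In this reporter screen, reduction of luminescence relative to DMSO vehicle indicated activity. Compounds and 5-fluorouridine were added together to 2,000 cells per well, incubated for 16 hr at 37 °C, then developed with ONE-Glo.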
DT40 TDP1 no CPT: qHTS for Inhibitors of human tyrosyl-DNA phosphodiesterase 1 (TDP1): qHTS in cells in absence of CPT | Potency, µM (highest dose often 46.2 µM), most hits filed as inhibitors | AID 686978, 2013 | DT40 Tdp1-/- hTDP1 cells, no CPT, ATP luminescence, 48 h | actives 15% (n = 420,000); further: nearly all actives have a fitted effect of over 55% in size
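Readout: luminescence from CellTiter-Glo after 30 min in the dark at RT. Cells: DT40 Tdp1-/- with stable hTDP1, 400/well. Exposure: compounds alone, ≥48 hr, 37 °C.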
HT1080-NT tox: kills 2HG-producing HT-1080-NT fibrosarcoma cells | HT-1080-NT fibrosarcoma viability, CellTiter-Glo ATP luminescence, 48 h | Potency, µM (highest dose often 46.1 µM), hits mostly cytotoxic | actives 1.6% (n = 360,000) | AID 686970;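 further: NT is the 2HG producing partner of a matched IDH1 knockdown line; nearly all actives have a fitted effect of over 55% in size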
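Read-out is CellTiter-Glo luminescence after 10 minutes at room temperature, following 48 hours' compound treatment of HT-1080-NT cells (750 cells/well, RPMI, 5% FBS, 37 degrees C).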
IL1B secr inh: blocks inflammasome-driven IL-1 beta release | THP-1 LPS/ATP IL-1B secretion, AlphaLISA, 16 h; active compounds read low | activity change, % at 57.5 µM | actives 4.7% (n = 360,000) | AID 743279; in the data active means activity change below about -50%; inconclusive means mostly about -30% to -49%
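THP-1 cells pretreated 1 hr with compounds (up to 57.5 uM final), then stimulated with LPS (250 ng/mL final) plus ATP (1.25 mM final); secreted IL-1B measured by AlphaLISA after 16 hr, decreased signal indicating inhibition.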
Of the large screens only hits and unclear results are named; the others gave an inactive call. Unless noted, the call rests on the fitted dose curve; in most records, active means well fitted curve in the direction sought with a large enough effect; inconclusive means small, poorly fitted or top-dose-only effect, or another doubt; inactive means no such curve, though single readings can be large; an effect the other way counts as inactive or inconclusive.

COc1ccc(NS(=O)(=O)c2ccc3c(c2)n(C)c(=O)n3C)cc1	ELG1 DNA repair inconclusive, IL1B secr inh -70
C=CCn1c(=O)c2c(nc(-c3ccccc3)n2C)n(C)c1=O	none (no result: HT1080 IDH1KD tx, ELG1 DNA repair, HT1080-NT tox, IL1B secr inh)
COc1cc(C(=O)NCCCN(C)C)ccc1OCC(=O)Nc1cccc(C(F)(F)F)c1	TDP1 cell CPT inconclusive, HT1080 IDH1KD tx inconclusive, DT40 TDP1 no CPT inconclusive, IL1B secr inh -53
COc1ccccc1NC(=O)CSC(N)=O	TDP1 cell CPT inconclusive, DT40 TDP1 no CPT 21µM, IL1B secr inh inconclusive
CCCCOc1cccc(/C=N/NC(=O)c2csc(C)c2C)c1	TDP1 cell CPT inconclusive, DT40 TDP1 no CPT 23µM, IL1B secr inh inconclusive
CCOc1ccc(CCNC(=O)COC(=O)c2ccc(C)s2)cc1OCC	none
C[C@H](NC(=O)c1nc[nH]c1C(=O)NCc1ccc(CNC(=O)OC(C)(C)C)cc1)c1ccccc1	TDP1 cell CPT inconclusive, HT1080 IDH1KD tx inconclusive, ELG1 DNA repair 18µM, DT40 TDP1 no CPT inconclusive, HT1080-NT tox inconclusive
O=C(Nc1nnc(-c2ccco2)o1)c1ccc(S(=O)(=O)N2CCCCC2)cc1	TDP1 cell CPT 21µM, DT40 TDP1 no CPT 13µM (no result: ELG1 DNA repair)
Clc1cncc(Cl)c1N/N=C/c1ccncc1	TDP1 cell CPT inconclusive, HT1080 IDH1KD tx inconclusive, ELG1 DNA repair inconclusive, DT40 TDP1 no CPT inconclusive, IL1B secr inh -95
CCN(C[C@H]1N[C@@](C)(C(=O)OC)[C@H]2C(=O)N(Cc3ccccc3)C(=O)[C@@H]12)C(=O)Nc1ccc(F)cc1	none
CCOC(=O)C1=C(CCc2ccccc2)NC(=O)NC1c1cccc([N+](=O)[O-])c1 (stereo not given)	none
CCOC(=O)C1CCN(c2ncnc3c2cnn3C)CC1	none
COc1ccc(CCCNC(=O)C2Cc3c(-c4ccc(NC(C)=O)cc4)ccnc3O2)cc1 (stereo not given)	TDP1 cell CPT 16µM, HT1080 IDH1KD tx 16µM, DT40 TDP1 no CPT 18µM, HT1080-NT tox inconclusive (no result: ELG1 DNA repair)
COc1ccc(C2CC(=O)NC(NC(=O)c3ccc(Br)cc3)=N2)c(OC)c1OC (stereo not given)	none (no result: HT1080 IDH1KD tx, ELG1 DNA repair, HT1080-NT tox, IL1B secr inh)
Clc1ccc(SCCN2CCNCC2)cc1	TDP1 cell CPT inconclusive, DT40 TDP1 no CPT 18µM
NS(=O)(=O)c1ccc(CCNc2ccn3nc(-c4ccccc4)cc3n2)cc1	TDP1 cell CPT 26µM, DT40 TDP1 no CPT inconclusive (no result: ELG1 DNA repair)
CCOC(=O)c1c(NC(C)=O)sc2c(OCC(O)CNC(C)(C)C)c(Br)ccc12 (stereo not given)	TDP1 cell CPT inconclusive, DT40 TDP1 no CPT 10µM, HT1080-NT tox inconclusive, IL1B secr inh -72
Cc1cc(C(=O)N/N=C/c2c3ccccc3cc3ccccc23)n[nH]1	TDP1 cell CPT inconclusive, HT1080 IDH1KD tx 16µM, DT40 TDP1 no CPT 9.2µM, HT1080-NT tox inconclusive
COc1cc(OC)cc(C(=O)NCCC(c2ccccc2)c2ccccc2)c1	TDP1 cell CPT inconclusive, DT40 TDP1 no CPT inconclusive
O=C(N/N=C/c1ccc(C(F)(F)F)cc1)c1ccncc1	none
CCNC(=O)C1(C)CCCN(C(=O)c2cccnc2Oc2ccccc2)C1 (stereo not given)	none (no result: ELG1 DNA repair)
O=C(O)CSc1cccc2cccnc12	TDP1 cell CPT inconclusive, ELG1 DNA repair inconclusive
O=c1oc(C2(O)CCCCC2)cc2ccc(-c3ccc4[nH]ccc4c3)cc12	TDP1 cell CPT 12µM, ELG1 DNA repair inconclusive, DT40 TDP1 no CPT inconclusive
Cn1cccc1C(C#N)c1cccc(F)c1C#N (stereo not given)	TDP1 cell CPT inconclusive, DT40 TDP1 no CPT 18µM
CN(C(=O)C1CCCN(c2ncnc3c2nc2n3CCCCC2)C1)c1cccc(Cl)c1 (stereo not given)	TDP1 cell CPT 13µM, HT1080 IDH1KD tx inconclusive, DT40 TDP1 no CPT 11.6µM, HT1080-NT tox inconclusive
CC(C)CCNC(=O)Cn1cc(S(=O)(=O)Cc2ccc(F)cc2)c2ccccc21	TDP1 cell CPT 26µM, DT40 TDP1 no CPT inconclusive (no result: HT1080 IDH1KD tx, ELG1 DNA repair, HT1080-NT tox, IL1B secr inh)
COc1ccc(-c2cc3ccc(F)cc3cn2)cc1	TDP1 cell CPT inconclusive, ELG1 DNA repair inconclusive
O=S(=O)(c1cccc2ccccc12)N1CCSC1	none
